Experimental data reported in PubChem BioAssay AID485284 (NMMLSC, 2010).
Results with a measured potency or affinity are listed apart.

Assay: inhibitors of CD8+ T cell–vesicle binding, dose response, mouse 2C CD8+ T cells, flow cytometry (AID 485284);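 further: drosophila derived vesicles carrying Ld MHC with QL9 peptide plus B7-1 and ICAM-1; vesicle binding seen as anti-B7-1 PE fluorescence on CD8 gated cells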
Settings: 2C mouse CD8+ T cell-exosome binding; at 45 µM (top of the series)

| Structure (SMILES) | binding remaining, % of control |
| --- | --- |
| COc1ccc([C@H]2CC(=O)C=C(c3cccc(Cl)c3)C2)cc1 | 141% |
| Cc1ccc(NC(=O)COC(=O)CCc2c[nH]c3ccccc23)c(C)c1 | 138% |
| CC(=O)c1cccc(NC(=O)c2ccncc2)c1 | 35.3% |
| CN(C)S(=O)(=O)N1CCN(S(=O)(=O)N(C)C)CC1 | 55.7% |
| O=C(NCC1CCCCC1)c1ccc(Cl)c(S(=O)(=O)N2CCOCC2)c1 | 111% |
| CCOc1ccc(NC(=O)CN(C)C(=O)c2ccc(N3CCOCC3)c([N+](=O)[O-])c2)cc1OCC | 134% |
| O=C(NCc1cccnc1)C(=O)NCC(c1ccco1)N1CCN(c2ccccc2)CC1 (stereo unspecified) | 110% |
| CCCCN(C(=O)C1CCC1)c1c(N)n(CC(C)C)c(=O)[nH]c1=O | 53.6% |
| COc1ccc(NC(=O)C2CCC(C(C)(C)C)CC2)cc1S(=O)(=O)N1CCCCC1 (stereo unspecified) | 97.1% |
| COc1ccccc1NS(=O)(=O)c1ccc(C)c(NC(=O)c2ccc(S(=O)(=O)N3CCCCCC3)cc2)c1 | 134% |
| CCc1noc(C)c1C(=O)OC(C)C(=O)Nc1ccc2c(c1)OCO2 (stereo unspecified) | 171% |
| CC(C)[C@H]1C(=O)Nc2ccccc2N1C(=O)N[C@@H](Cc1ccccc1)C(=O)N[C@@H](Cc1ccccc1)C(=O)O | 168% |
| CC1CCN(S(=O)(=O)c2csc(C(=O)Nc3ccccc3)c2)CC1 | 61.2% |
| Cc1c(C(=O)NCCSCc2c(F)cccc2Cl)cnn1-c1ccc(Cl)cc1 | 144% |
| O=C(COC(=O)c1ccc(S(=O)(=O)N2CCOCC2)cc1)Nc1ccccc1OC(F)F | 20.5% |
| CCOc1ccc(NC(=O)CN(C)C(=O)C2CC(=O)N(Cc3ccco3)C2)cc1OCC (stereo unspecified) | 145% |
